Among the data in ChEMBL document CHEMBL1157539, “Thousands of chemical starting points for antimalarial lead identification” (Nature, 2010) are Inhibition values, retold here.

Format in all cases: functional
Assay [1] concerns Plasmodium falciparum. The assay can be described thus: GSK_TCMDC: Inhibition of Plasmodium falciparum 3D7 in whole red blood cells, using parasite LDH activity as an index of growth. Test compounds present at 2uM.
The subject of assay [2] is Plasmodium falciparum. Briefly: GSK_TCMDC: Inhibition of Plasmodium falciparum Dd2 in whole red blood cells, using parasite LDH activity as an index of growth. Test compounds present at 2uM.
Another assay has as its system HepG2. The assay can be described thus: GSK_TCMDC: Percent inhibition of human HepG2 cell line. Test compounds present at 10uM.

As for `O=C(Nc1cccc(-c2cccc(-c3nc4cc(C(F)(F)F)ccc4[nH]3)c2)c1)Nc1ccc(F)c(F)c1F`, the Inhibition with Plasmodium falciparum [1] came out at 99%; with Plasmodium falciparum [2] it was 100%; in the assay on HepG2, 71%.
On the same counts, the results for `c1ccc(-c2csc(Nc3nc4cc5c(cc4s3)OCO5)n2)nc1` are 81%, 99% and 46%.
For the molecule `Clc1ccc(/N=C(/NCCCCCCCN/C(=N\c2ccc(Cl)cc2)Nc2ccc(Cl)cc2)Nc2ccc(Cl)cc2)cc1`, the Inhibition was 100% with Plasmodium falciparum [1], 99% with Plasmodium falciparum [2] and 100% in the assay on HepG2.
For the molecule `CC(=O)Nc1ccc(C(=O)NC2CCN(c3ccnc4cc(Cl)ccc34)C2)cc1.O=C(O)C(F)(F)F` (centres undefined), the Inhibition is given as 100% in the assay with Plasmodium falciparum [1], 100% in the assay with Plasmodium falciparum [2] and 1% with HepG2.
For the molecule `COc1ccc2nccc(N(C)CC3(O)CCN(CCc4ccc5c(c4)NC(=O)CS5)CC3)c2n1.Cl`, the Inhibition with Plasmodium falciparum [1] stood at 91%; with Plasmodium falciparum [2] it was 67%; in the assay with HepG2, 10%.
For `Cc1cc(=NN=Cc2ccc(F)cc2)c2cccc(C)c2[nH]1`, the Inhibition was determined as 100% in the assay on Plasmodium falciparum [1], 99% in the assay on Plasmodium falciparum [2] and 7% in the assay with HepG2.
In the case of `CCCCCCn1c(Sc2ccc(C#N)c([N+](=O)[O-])c2)nnc1-c1cccs1`, the Inhibition with Plasmodium falciparum [1] is reported as 97%; in the assay with Plasmodium falciparum [2], 60%; with HepG2, 26%.
As for `COc1nc2c(N3CCN(CCNCc4ccc5c(n4)NC(=O)CS5)CC3)ccnc2cc1F`, the results for the Inhibition in the assay on Plasmodium falciparum [1], in the assay on Plasmodium falciparum [2] and with HepG2 were 100%, 96% and 18%, respectively.
On the same counts, the results for `C=C[C@H]1CN(CCCCCCC)CC[C@H]1CC(=O)Nc1cnnc2ccc(OC)cc12.O=C(O)C(=O)O` are 100%, 100% and 12%.
For the molecule `O=C(Nc1ccc(N2CCCN(Cc3cccc(F)c3)CC2)cc1)c1ccccc1.O=C(O)C(F)(F)F`, the Inhibition with Plasmodium falciparum [1] is 95%; with Plasmodium falciparum [2] it was 95%; in the assay on HepG2, 25%.
Turning to `NC(=O)c1cccc(C(=O)Nc2cccc(-c3cccc(-c4nc5cc(F)ccc5[nH]4)c3)c2)c1`, the Inhibition was determined as 100% with Plasmodium falciparum [1], 73% in the assay with Plasmodium falciparum [2] and 47% in the assay with HepG2.
On to `COc1ccc2nccc([C@@H](O)CN3CCC(NCc4cc5cccc(OC)c5o4)CC3)c2c1.O=C(O)C(=O)O`, for which the Inhibition was found to be 99% in the assay with Plasmodium falciparum [1], 81% with Plasmodium falciparum [2] and 10% in the assay on HepG2.
On the same counts, the results for `O=C(C=Cc1ccc(Cl)c(Cl)c1)NCCCCCN1CCC(CCNC(=O)c2sc3ccccc3c2Cl)CC1` are 88%, 6% and 27%.

Broadly, the Inhibition is the relative decrease from the control value, in per cent. The low end stands for little suppression, the high end for strong suppression.
